This is part of a sample that, as a whole, favours compounds with a hit. Of some 79,000 tested, about 15% had one in any assay. Active and inactive are the calls of the source. No stated cut-off is given here; in the data, active means growth inhibition above about 70%; inactive means the rest.
experiment: NCI Yeast Anticancer Drug Screen. Data for the bub3 strain (AID 167); details: S. cerevisiae bub3 mutant strain, at 50.0 µM, stronger effect = higher value
Summary of the method: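 Part of a panel of yeast mutants defective in DNA damage repair or cell cycle regulation. Each strain is grown with compound, and inhibition is calculated relative to solvent-treated cultures.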

Structure (SMILES)	growth inhibition
O=C(O)c1ccc(C(=O)c2ccc(C(=O)c3ccc(C(=O)O)cc3)cc2)cc1	-13% (inactive)
NC1=NC=NCN1c1ccc(N)cc1	-3.6% (inactive)
CC1(C)CC2=C(Sc3ccccc3N2)C(=O)C1C(=O)C(=O)Nc1cccc([N+](=O)[O-])c1 (configuration not stated)	2% (inactive)
COC(=O)c1ccccc1CC1Cc2cc3c(cc2C1)CCC3	4.3% (inactive)
Nc1ccn(C2OC(CCl)C(O)C2O)c(=O)n1 (configuration not stated)	-39.9% (inactive)
Cn1c2nc(-[n+]3ccc(N4CCOCC4)cc3)nc-2c([O-])n(C)c1=O	-10.8% (inactive)
Nc1ncc2c(n1)SCC2	-17.6% (inactive)
CC1C(c2ccccc2)=C(c2ccccc2)C(c2ccccc2)=C(c2ccccc2)C1c1ccccc1 (configuration not stated)	-1.2% (inactive)
COC(=O)c1ccc(N(C)CC/C(CNc2nc(N)[nH]c(=O)c2[N+](=O)[O-])=N\NC(N)=O)cc1	-7.55% (inactive)
O=C1c2ccccc2C(=O)N1/N=C/c1ccc([N+](=O)[O-])cc1	-13.9% (inactive)
O=C(NCC1CC1)c1ccccc1NC(=O)c1cc2ccccc2oc1=O	18.7% (inactive)
CN(C)CCC(C(=O)C(C)(C)C)c1ccccn1 (configuration not stated)	-16.9% (inactive)
C=CCO[Si](C=C)(OCC=C)OCC=C	9.6% (inactive)
Cc1ccc2c(c1)nc(-c1ccccn1)n2CCc1ccncc1	92.7% (active)
CN(C)CC1CCC/C(=C\c2ccccc2)C1=O (configuration not stated)	38.5% (inactive)
N#CC1=C(N)C(c2ccccc2)(c2ccccc2)CC1	0.4% (inactive)
CCOC(=O)/C=C\C(=O)O.[Mn]	-31% (inactive)
